In PubChem BioAssay AID493098 (Sanford-Burnham Center for Chemical Genomics, 2011) one finds inhibition data, which are given here for five compounds.

What is called inhibition is the change of the read-out against control, counted positive when it falls.

The campaign covered roughly 340,000 compounds. About 1,700 (0.5%) were called active. This is one part of a sample in which actives are shown more often than they occur. Values without a mark were called inactive.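 Rule for the calls: active = compounds whose inhibition of the agonist-driven luminescence signal at 20 µM reaches about 50% (limit read from the data); inactive = the rest.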

Sequence of C-C chemokine receptor type 6 (Homo sapiens) (P51684 whole entry, looked up): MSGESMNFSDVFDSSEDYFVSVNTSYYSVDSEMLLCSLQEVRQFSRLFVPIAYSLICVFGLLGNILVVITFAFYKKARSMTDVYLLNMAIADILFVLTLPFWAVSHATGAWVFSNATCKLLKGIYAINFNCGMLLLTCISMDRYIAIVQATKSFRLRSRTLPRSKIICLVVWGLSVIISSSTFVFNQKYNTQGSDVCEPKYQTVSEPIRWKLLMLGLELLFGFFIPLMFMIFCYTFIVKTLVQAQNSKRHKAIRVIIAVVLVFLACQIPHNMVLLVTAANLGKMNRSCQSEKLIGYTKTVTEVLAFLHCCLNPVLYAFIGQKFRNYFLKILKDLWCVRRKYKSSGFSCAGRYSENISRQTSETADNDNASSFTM

The assay addresses C-C chemokine receptor type 6 (Homo sapiens) (UniProt P51684). Put plainly: CCR6 receptor antagonists, primary screen, cell-based, CHO-K1, luminescence, beta-arrestin, uHTS (AID 493098).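 Note: cells stimulated with CCL20 at 14 nM final; plate controls were DMSO with CCL20 for no effect and DMSO without agonist for full effect.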 The settings on record: CHO-K1 CCR6 PathHunter beta-arrestin, CCL20-stimulated, at 20 µM, hits give high values.
For the compound `CC(=O)OC1C2(CC3N4C(=O)C5(CO)SSC4(CC31O)C(=O)N5C)OC(C)C(C)(C)C2=O` (stereo not given), the inhibition is 111% (active).

`CC(Cc1cccs1)NCc1ccc(Cl)cc1` (stereo not given): the inhibition was 13.3%. Consider `CCCOC(=O)C1C2c3ccccc3C(c3ccccc32)C1C(=O)O` (stereo not given), for which the inhibition was -3.33%.

`Cc1nn(-c2ccccc2)c(C)c1NC(=O)COC(=O)Cc1ccccc1`: the inhibition is -2.94%. For the compound `COC(=O)[C@@H]1C(OC(=O)c2ccccc2)CC2CCC1N2C` (stereo not given in full), the inhibition was 6.3%.
